Screening data: PubChem, National Center for Advancing Translational Sciences (NCATS)
RORgamma inh = blocks mouse ROR gamma transcriptional activity. P51450. Drosophila S2 Gal4-RORgamma UAS-luciferase reporter, 20 h. Potency, µM (top dose mostly 53.6 µM), for the others: at the highest dose activity change, negative = inhibition, usual class: inhibitors. hit rate 5.4% among 310,000; note: % is set by controls: 0 for no effect and ±100 for the full control effect; nearly all actives have a fitted effect of over 60% in size
Target sequence (P51450 whole entry, looked up, the tested form may be a part): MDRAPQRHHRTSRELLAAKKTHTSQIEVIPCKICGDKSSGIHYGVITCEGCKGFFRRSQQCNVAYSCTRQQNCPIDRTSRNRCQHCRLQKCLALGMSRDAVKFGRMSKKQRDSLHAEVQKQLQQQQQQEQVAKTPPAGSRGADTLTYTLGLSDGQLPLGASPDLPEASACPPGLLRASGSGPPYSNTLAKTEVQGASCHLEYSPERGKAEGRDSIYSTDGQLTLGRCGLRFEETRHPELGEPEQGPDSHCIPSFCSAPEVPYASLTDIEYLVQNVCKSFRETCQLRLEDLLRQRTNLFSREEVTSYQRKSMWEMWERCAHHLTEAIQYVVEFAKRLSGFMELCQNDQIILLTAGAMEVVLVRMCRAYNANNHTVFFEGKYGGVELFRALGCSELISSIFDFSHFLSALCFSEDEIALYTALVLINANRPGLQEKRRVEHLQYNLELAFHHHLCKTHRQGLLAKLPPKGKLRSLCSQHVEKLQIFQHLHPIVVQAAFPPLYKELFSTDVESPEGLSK
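Stably transfected Drosophila Schneider cells are the test system, with ROR gamma fused to Gal4 and luciferase under UAS control; luminescence is read after 20 hr of 700 uM copper sulfate induction at ambient temperature.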
ELG1 DNA repair = inhibitors of ELG1-dependent DNA repair in HEK293T cells; hit rate 2.3% among 330,000; AID 504467; Potency, µM (series often up to 46.1 µM), without a hit: top-dose activity change, negative = inhibition, usual class: inhibitors; HEK293T ELG1-luciferase reporter, luminescence, 16 h; DNA damage induced by 5-fluorouridine; note: % is set by controls: 0 for no effect and ±100 for the full control effect; nearly all actives have a fitted effect of over 55% in size
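Step one: seed 2,000 cells per well. Step two: pin-transfer compound or DMSO alongside 5-fluorouridine. Step three: incubate 16 hr, 37 °C, 5% CO2. Step four: add ONE-Glo, wait 30 min, read luminescence.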
MCF10A rerep = DNA re-replication induction in MCF 10a cells | MCF 10A DNA re-replication, Hoechst nuclear intensity, 48 h | AID 624296 | Potency, µM (doses to about 46.1 µM), inactives show top-dose activity, positive = re-replication, most hits filed as activators | hit rate 2.9% among 350,000; note: % of control where 0% means no effect; nearly all actives have a fitted effect of over 50% in size
SW480 rereplic = inducers of DNA re-replication in SW480 colon cancer cells | Potency, µM (doses to about 46.1 µM), for inactives: at the highest dose re-replication activation, hits mostly activators | SW480 DNA re-replication, Hoechst DNA content imaging, 48 h | hit rate 1.8% among 340,000; note: % of control where 0% means no effect; nearly all actives have a fitted effect of over 55% in size
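Image-based read-out: total Hoechst fluorescence of nuclei (405 nm excitation, 500-530 nm emission), with hits raising the fraction of high-intensity nuclei. SW480 colon cells incubated 48 hr with compounds at 37 C.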
VP16 counter = Gal4-VP16 reporter inhibition counter-screen. Drosophila S2 Gal4-VP16 UAS-luciferase, luminescence, 20 h. Potency, µM (doses to about 53.6 µM), without a hit: top-dose activity, negative = inhibition, most hits filed as inhibitors. hit rate 3.5% among 310,000;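 note: Gal4-VP16 expression switched on by copper sulfate through the metallothionein promoter; % is set by controls: 0 for no effect and ±100 for the full control effect; nearly all actives have a fitted effect of over 50% in size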
Active calls of the source: *; u = inconclusive; x = not tested or not shown; [ ] = dose if it differs, or a comment. Shown are actives, neighbours in structure and some others; about 10% of the full set was active somewhere. Calls come from the whole dose curve; as a rule, active = well fitted curve in the direction sought with a large enough effect; inconclusive = small, poorly fitted or top-dose-only effect, or another doubt; inactive = no such curve, though single readings can be large; an effect the other way counts as inactive or inconclusive. Potency is the fitted concentration of half-maximal effect.

SMILES	RORgamma inh	ELG1 DNA repair	MCF10A rerep	SW480 rereplic	VP16 counter
S=C1SCN(Cc2ccccc2)CN1Cc1ccccc1	u	0%	33µM*	u	u
O=C1NC2(CCCCC2)N=C1c1ccc(F)cc1	1%	-2%	-8%	-5%	10%
CC(=O)c1ccccc1C(=O)N1CCCC(CCC(=O)N2CCN(c3ccccn3)CC2)C1 (stereo not given)	2%	23µM*	13%	-6%	-2%
COc1ccc(OC2CCN(S(=O)(=O)c3ccc(C(C)=O)cc3)CC2)cc1	41%	21µM*	u	-8%	0%
c1cc(-c2cnn3cc(-c4ccc(OCCN5CCCCC5)cc4)cnc23)ccn1	15%	x	x	x	4%
Clc1ncccc1-c1nc2ccccc2s1	2%	u	-3%	2%	6%
O=C(Nc1ccc2c(c1)OCO2)c1ccc(Cl)c(S(=O)(=O)N2CCOCC2)c1	u	-5%	-3%	-4%	13%
CCOc1ccc(N2C(=O)CC(N)C2=O)cc1 (stereo not given)	1.1µM*	13%	18µM*	u	3.2µM*
O=C(NC(=S)N1CCN(c2ccc(C(F)(F)F)cc2[N+](=O)[O-])CC1)c1cccs1	0.11µM*	-4%	u	12%	u
C[C@@H](O)[C@@H]1C(=O)N2C(C(=O)O)=C([C@H]3CCCO3)S[C@H]12	13%	x	0%	3%	2%
COc1cc(CNc2nnnn2C)cc(OC)c1OC	u	-13%	10%	-1%	2%
Cc1cccc(-n2c(-c3ccncc3)n[nH]c2=S)c1C	-28%	9%	2%	-27%	-10%
Cc1nn(-c2ccccc2)c(N2CCCC2)c1/C=N/NC(=O)c1cc2ccccc2cc1O	3.5µM*	u	u	u	3.5µM*
COc1ccc(-n2cc(-c3ccccc3)c3c(N4CCOCC4)ncnc32)cc1	8%	u	153%	20%	0%
COc1ccc(CNC(=O)N2CCN(c3ccc(F)cc3)CC2)cc1Cl	u	-8%	u	-5%	-7%
S=c1nc(-c2cc(Cl)cc(Cl)c2)[nH][nH]1	u	2%	-18%	-2%	-13%
O=C(CCN1C(=O)/C(=C/c2ccccc2Cl)SC1=S)Nc1ccccn1	-33%	19%	-7%	0%	-6%
O=S(=O)(Nc1ccc(-c2nc3cccnc3s2)cc1)c1cccs1	-8%	u	6.5µM*	5%	12%
CC(O)CNCCNCc1c(OCc2ccccc2)ccc2ccccc12 (stereo not given)	u	10%	u	3%	22µM*
Cc1ccc(-n2c(SCC(=O)NCCN3C(=O)CSC3=O)nnc2-c2ccccc2F)cc1	13%	1%	-6%	x	-4%
COc1cc(OC)c(NC(=S)NCc2ccc(F)cc2)cc1Cl	u	-1%	-3%[9.22 µM]	1%	-27%
Cc1cnc(NC(=O)c2nn(C)cc2[N+](=O)[O-])s1	21%	15%	4.1µM*	3.7µM*	-1%
CC1=CC(C)(C)[N+](C)(C)c2ccccc21	-1%	-3%	u	-29%	2%
N#C/C(=C\c1ccc(N2CCCCC2)o1)C(N)=O	1%	u	-12%	1%	5%
CC(C)C[C@@H](COc1ccccc1)N1CCN(Cc2ccccc2)CCC1=O	2%	1%	13%	-3%	18%
SMILES	RORgamma inh	ELG1 DNA repair	MCF10A rerep	SW480 rereplic	VP16 counter
O=C(N/N=C/c1ccc([N+](=O)[O-])s1)c1ccccc1	0.79µM*	u	1%	-1%	1.3µM*
N=c1ccn2c(n1)OCC1C2O[C@@H](O)[C@H]1O (stereo not given in full)	-4%	x	x	x	-17%
COCCN(Cc1ccccc1)C(=O)c1cccc(S(=O)(=O)N2CCCc3ccccc32)c1	x	16%	-5%	1%	x
CCOC(=O)C(C)Sc1nc(-c2ccccn2)ncc1OC (stereo not given)	7.1µM*	-11%	20%	0%	u
CC(=O)Oc1ccc(Cn2cnc3cc4ccccc4cc32)cc1	22%	13%	-83%[0.0737 µM]	8%	-23%
O=C(Nc1ccc2c(c1)CCC2)c1ccc(Br)o1	1%	u	21µM*	-1%[9.22 µM]	-5%
CC(=O)c1ccc(OCCCC(=O)N2CCN(S(=O)(=O)c3ccc(C)cc3C)CC2)cc1	x	u	-1%	-5%	x
CCCCC1=NN2C(=N)CC(=O)N=C2S1	10µM*	-9%	0%	0%	1%
CCOc1cc(/C=N\NC(=O)Cc2ccccc2)ccc1OCC(=O)Nc1ccc(C)c(C)c1	17%	u	15µM*	-1%	-26%
COc1cccc(C(=O)COc2ccc(NC(=O)c3cccs3)cc2)c1	u	15µM*	u	0%	-11%
COc1ccc(NC(=O)Nc2ccc(C(C)C)cc2)cc1	12%	u	4%	5%	22%
N#CC(C#N)=Cc1cn(-c2ncc(C(F)(F)F)cc2Cl)c2ccccc12	11µM*	-29%	u	0%	u
COc1ccc(C(=O)c2c(C(F)(F)F)oc3c2C(=O)c2ccccc2C3=O)cc1	17%	10µM*	4.1µM*	5.2µM*	-5%
Cc1nc(SCC(=O)Nc2ccc3[nH]c(=O)[nH]c3c2)nc(C)c1C	x	3%	1%	2%	x
COc1ccc(C(=O)NC(=S)Nc2ccc(CN3CCCCC3)cc2)cc1Cl	20µM*	-4%	u	25%	u
S=C(NCCC1=CCCCC1)NCc1ccco1	7.1µM*	-3%	-3%[9.22 µM]	-3%	u
COc1cc(CN2CCCCCC2)cc(OC)c1	8%	-14%	-2%	-5%	-4%
Nc1c(C(=O)NCCN2CCOCC2)c2nc3ccccc3nc2n1-c1ccccc1	36%	u	1%	1%	5%
NC(=O)c1sc2nc3c(c(-c4ccc(Cl)cc4)c2c1N)CCCC3	-5%	u	u	u	-4%
CCCCn1c(=O)n(Cc2cccc(F)c2)c(=O)c2c1ncn2Cc1ccco1	3.2µM*	u	16%	-1%	u
COC(=O)c1cc(Cl)c(NC(=O)c2ccc(C(C)(C)C)cc2)cc1OC	u	u	9.2µM*	20%	-7%[0.365 µM]
O=C(Nc1ccc(N2CCOCC2)c(S(=O)(=O)Nc2ccccc2Cl)c1)c1ccccc1	x	18µM*	5%	-1%	x
Cc1c(C(=O)OCc2ccc(F)cc2)sc2nc3n(c(=O)c12)CCC3	x	20%	0%	-63%	x
O=C(O)CCSc1nnc(CNc2ccc(Cl)cc2)n1Cc1ccccc1	-1%	-9%	1%	0.23µM*	-1%
